HPGD inh = HPGD (human) dehydrogenase inhibition; P15428; purified HPGD, NADH fluorescence kinetic, PGE2 substrate; Potency, µM, for inactives: top-dose activity change, negative = inhibition, most hits filed as inhibitors; hit rate 4.3% among 150,000; active means well fitted inhibition curve with a large enough effect, not every such curve was filed as active; inconclusive means small, poorly fitted or top-dose-only effect, or another doubt; inactive means no such curve, though single readings can be large or run the other way; further: potency means the concentration at half of the fitted maximal effect; on the % scale 0 is the no-effect control and ±100 the full control effect
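NADH formation kinetics: reaction with 30 uM PGE2 and 1 mM NAD+ (final), 20 nM enzyme, Tris-HCl pH 8 with Tween 20, after 15 min compound preincubation at room temperature. Fluorescence change, last versus first of five reads.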
IMPase inh = IMPase inhibition in cells; 120,000 tested, under 10 active; inhibition (IP1 accumulation), % at 46.1 µM; CHO-M1 cells, IP1 accumulation, HTRF TR-FRET ratio; active means well fitted curve in the direction sought with a large enough effect in the signal ratio, not every such curve was filed as active; inconclusive means small, poorly fitted or top-dose-only effect, or a change in a side signal; inactive means no such curve, though single readings can be large or run the other way; the % refers to the signal ratio;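 further: cells stimulated with carbachol in lithium chloride buffer; plate controls were DMSO basal wells for no effect and reference inhibitor wells for full effect; higher means more IMPase inhibition seen as more IP1 and lower FRET ratio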
Target sequence (P97697 whole entry, looked up): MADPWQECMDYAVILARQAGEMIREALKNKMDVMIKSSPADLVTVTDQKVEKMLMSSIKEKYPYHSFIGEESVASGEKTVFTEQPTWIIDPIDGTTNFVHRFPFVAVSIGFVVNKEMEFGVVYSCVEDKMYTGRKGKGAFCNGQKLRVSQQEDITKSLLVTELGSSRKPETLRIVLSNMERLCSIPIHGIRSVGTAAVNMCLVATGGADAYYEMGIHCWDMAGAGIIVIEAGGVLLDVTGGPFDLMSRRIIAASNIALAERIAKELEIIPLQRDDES
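Seeded CHO-M1 cells were dosed with compound at up to 46 uM, stimulated with carbachol for 30 min, then lysed in IP-One detection reagents. Higher IP1 lowers the TR-FRET signal.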
ALDH1A1 block = inhibitors of human aldehyde dehydrogenase 1A1 | P00352 | Potency, µM (series often up to 75.3 µM), without a hit: at the top dose activity, negative = inhibition, hits mostly inhibitors | Purified ALDH1A1, NADH fluorescence, propionaldehyde substrate | hit rate 7.3% among 220,000; active means well fitted inhibition curve with a large enough effect, not every such curve was filed as active; inconclusive means small, poorly fitted or top-dose-only effect, or another doubt; inactive means no such curve, though single readings can be large or run the other way;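 further: potency means the concentration at half of the fitted maximal effect; plate controls were no enzyme wells and a reference inhibitor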
Target sequence (P00352 whole entry, looked up): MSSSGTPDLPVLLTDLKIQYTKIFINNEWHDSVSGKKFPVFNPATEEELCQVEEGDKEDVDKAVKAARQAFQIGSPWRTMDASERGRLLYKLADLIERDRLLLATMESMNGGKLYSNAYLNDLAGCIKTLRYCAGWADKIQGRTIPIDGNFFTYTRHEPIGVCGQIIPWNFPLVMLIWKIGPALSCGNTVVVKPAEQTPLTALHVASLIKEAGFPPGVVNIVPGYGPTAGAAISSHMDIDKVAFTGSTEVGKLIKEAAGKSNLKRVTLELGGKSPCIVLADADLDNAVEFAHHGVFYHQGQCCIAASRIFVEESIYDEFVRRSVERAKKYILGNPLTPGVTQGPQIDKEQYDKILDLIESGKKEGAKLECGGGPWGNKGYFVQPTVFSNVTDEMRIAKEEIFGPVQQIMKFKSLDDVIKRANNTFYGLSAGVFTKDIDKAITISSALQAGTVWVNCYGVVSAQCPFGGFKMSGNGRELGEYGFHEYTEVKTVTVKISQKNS
HTT aggregate = inhibitors of mutant huntingtin aggregate formation in PC12 cells | PC12 HttQ103-GFP aggregates, Acumen cytometry, 40 h | Potency, µM (doses to about 46.1 µM), without a hit: at the highest dose activity change, negative = inhibition, actives largely listed as inhibitors | hit rate 1.1% among 220,000; further: potency means the concentration at half of the fitted maximal effect; on the % scale 0 is the no-effect control and ±100 the full control effect; nearly all actives have a fitted effect of over 60% in size
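Ecdysone-promoter PC12 model expressing HTT exon 1 Q103 fused to GFP, induced by tebufenozide at 100 nM final. Compounds titrated; aggregates sized 1–25 µm scored on a 488 nm laser cytometer.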
HTT ATP protect = protects HTT-Q103 PC12 cells, measured by ATP. PC12 HTT-Q103 induced, cytoprotection, ATP luminescence, 40 h. Potency, µM (titrated, usually from 56.4 µM), inactives show cytoprotection (ATP increase), hits mostly activators. hit rate 0.14% among 230,000. AID 1471; further: potency means the concentration at half of the fitted maximal effect; % of control where 0% means no effect; nearly all actives have a fitted effect of over 45% in size
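Stable PC12 Q103-GFP cells in serum-supplemented, phenol red-free DMEM; induction by tebufenozide at 100 nM final; compound dose series; cell viability quantified luminescently from ATP.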
IMPase Li cell = IMPase inhibition in cells with lithium potentiation. CHO-M1 cells, IP1 TR-FRET (IP-One), carbachol + lithium. Potency, µM (top dose mostly 59.4 µM), for the others: at the top dose activity, negative = IMPase inhibition, hits mostly inhibitors. hit rate 0.35% among 210,000. AID 1457;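 further: IP1 builds up when IMPase is blocked and the TR-FRET signal falls; potency means the concentration at half of the fitted maximal effect; plate controls were basal vehicle for no effect and high inhibitor control for full effect; nearly all actives have a fitted effect of over 50% in size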
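CHO cells stably expressing M1 receptor (2000/well) were cultured 16–30 h, then exposed to compounds with a small lithium addition for 30 min at 37C. IP1 was measured by TR-FRET competition; AC50 from Hill fits.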
Numbers without * were called inactive; [ ] = another dose, or the depositor's remark. Hits are enriched below; roughly 9.4% of the tested compounds scored in any of these assays. Unless noted, the call rests on the fitted dose curve; in most records, active means well fitted curve in the direction sought with a large enough effect; inconclusive means small, poorly fitted or top-dose-only effect, or another doubt; inactive means no such curve, though single readings can be large; an effect the other way counts as inactive or inconclusive.

`Cc1ccc(N2C(=O)C3C4C=CC(CNC(=S)Nc5cccc(Cl)c5)(O4)C3C2=O)cc1` (centres undefined) gave HPGD inh -28%, ALDH1A1 block 1.6µM*, HTT aggregate 8%, HTT ATP protect 24%[10 µM] and IMPase Li cell 3%.
For COc1ccc(CNc2ccnc(-c3ccccc3C(F)(F)F)n2)c(OC)c1 the results were HPGD inh -12%, ALDH1A1 block -1%, HTT ATP protect 6% and IMPase Li cell 12%.
Cc1ccc(S(=O)(=O)Nc2cc3c(cc2NCc2ccccc2)n(C)c(=O)n3C)c(C)c1 was read as IMPase inh 4.
`COc1cc(NC(=O)c2ccc(C)c(Cl)c2)ccc1NC(=O)c1cc2ccccc2o1` gave IMPase inh 0.
For CC12CCC3C(CC3(C)C)C(C)(CCC1=O)O2 (centres undefined) the results were HPGD inh 1%, ALDH1A1 block 16% and IMPase Li cell 8%.
For CCn1c(-c2csc(C(C)C)c2)n[nH]c1=S the results were HPGD inh inconclusive, ALDH1A1 block 16µM*, HTT aggregate 6% and IMPase Li cell 14%.
Screening Cc1c(C)c2cc(Cl)c(O)c(CN(C)C)c2oc1=O returned HPGD inh inconclusive, IMPase inh inconclusive, ALDH1A1 block inconclusive, HTT aggregate 5%, HTT ATP protect 7% and IMPase Li cell -21%[38.3 µM].
C#CCNC(=O)C1=C[C@@H](c2ccc(Br)cc2)C[C@@H](OCCCCO)O1 was read as ALDH1A1 block inconclusive, HTT aggregate 3%[9.22 µM], HTT ATP protect 9%[10 µM] and IMPase Li cell 1%.
Cn1c(=O)c2c(nc(CN3CCN(C(=O)c4ccco4)CC3)n2Cc2cccc(Cl)c2)n(C)c1=O was read as HPGD inh -2%, IMPase inh 3, ALDH1A1 block 14µM*, HTT aggregate 10%, HTT ATP protect -9% and IMPase Li cell 5%[38.3 µM].
Screening COc1cccc(C2SCC(=O)N2c2ccc(C)cc2)c1OC (centres undefined) returned HPGD inh -6%, ALDH1A1 block 14µM*, HTT aggregate -8%, HTT ATP protect 20%[10 µM] and IMPase Li cell 16%.
CC(C)OCCCNC(=S)Nc1ccc(S(N)(=O)=O)cc1 was read as HPGD inh 7.9µM*, ALDH1A1 block 1%, HTT aggregate 8% and IMPase Li cell -10%.
CCOC(=O)c1c(-c2ccc(C)cc2C)csc1NC(=O)c1ccccc1Cl was read as IMPase inh -8.
`CCc1ccc(NC(=O)CC2NCCNC2=O)cc1` (centres undefined) gave HPGD inh -12%, IMPase inh -2, ALDH1A1 block 7%, HTT aggregate 2%, HTT ATP protect -17% and IMPase Li cell 21%[38.3 µM].
For CCC(c1nnnn1Cc1ccco1)N(Cc1cc2cc(C)cc(C)c2[nH]c1=O)CC1CCCO1 (centres undefined) the results were HPGD inh -15%, IMPase inh 8, ALDH1A1 block 13µM*, HTT aggregate 12%, HTT ATP protect -10% and IMPase Li cell 35%[38.3 µM].
`CCOC(=O)/C=C/C(=O)Nc1ccc(S(=O)(=O)Nc2c(C)cc(C)cc2C)cc1` gave HPGD inh -5%, ALDH1A1 block 13µM*, HTT aggregate -4%, HTT ATP protect -5%[10 µM] and IMPase Li cell 16%.
For Cc1ccc(-c2nc(N3CCOCC3)sc2C(=O)N2CCOCC2)cc1 the results were HPGD inh -7%, ALDH1A1 block 20µM*, HTT aggregate -5% and IMPase Li cell 10%.
`CC(=O)N1CCc2cc(S(=O)(=O)CCC(=O)N3CCN(C(=O)c4ccco4)CC3)ccc21` gave HPGD inh -10%, IMPase inh -8, ALDH1A1 block 32µM*, HTT aggregate 15%, HTT ATP protect -21%[10 µM] and IMPase Li cell 0%.
Screening COc1cc(C=O)ccc1OCc1ccc(Cl)nc1 returned ALDH1A1 block 5µM*, HTT aggregate 18%, HTT ATP protect -18% and IMPase Li cell -1%.
For COC(=O)C1C(C)OC(=O)NC1c1ccccc1 (centres undefined) the results were ALDH1A1 block 7%[13.5 µM] and HTT ATP protect -19%[10 µM].
For O=C(CC1(O)C(=O)N(C/C=C/c2ccccc2)c2ccccc21)c1ccccn1 (centres undefined) the results were IMPase inh 13, ALDH1A1 block 0.79µM*, HTT aggregate 9% and HTT ATP protect -28%.
Screening CN(C)S(=O)(=O)Oc1cccc(C(=O)Nc2cccc(Cl)c2)c1 returned HPGD inh -22%, IMPase inh 9, ALDH1A1 block 0.79µM*, HTT aggregate -25%, HTT ATP protect 33% and IMPase Li cell 13%[38.3 µM].
S=c1[nH]nc(-c2ccccn2)n1/N=C/c1ccc(Cl)c(Cl)c1 was read as ALDH1A1 block -4%, HTT aggregate -4%[9.22 µM] and HTT ATP protect 23%[10 µM].
COc1cccc(-c2nc(S(=O)(=O)c3ccccc3)c(N3CCCCC3)o2)c1 was read as IMPase inh 3.
Fc1cccc2sc(Nc3nnc(-c4ccccc4)o3)nc12 was read as HPGD inh inconclusive, IMPase inh -27, ALDH1A1 block inconclusive, HTT aggregate 11µM*, HTT ATP protect -6%[1.9 µM] and IMPase Li cell -4%.
Cn1cccc1C(=O)N1CCC[C@@]2(CCN(c3ccccc3)C2)C1 was read as HPGD inh -11%, ALDH1A1 block inconclusive, HTT ATP protect inconclusive and IMPase Li cell 0%.
COc1cccc(-c2csc(N3CCN(C(=O)C4CCCCC4)CC3)n2)c1 was read as HPGD inh -5%, IMPase inh 10, ALDH1A1 block 13µM*, HTT aggregate -6%, HTT ATP protect -4% and IMPase Li cell 29%[38.3 µM].
CCOc1cnn(-c2cc(Oc3ccc(C)cc3)ncn2)c(=O)c1Cl was read as HPGD inh -8%, IMPase inh -7, ALDH1A1 block 11µM*, HTT aggregate 4%, HTT ATP protect -1%[10 µM] and IMPase Li cell 9%[38.3 µM].
COc1ccccc1-n1cnnc1SCC(=O)Nc1cc(C)on1 was read as ALDH1A1 block 5µM*, HTT aggregate -6%, HTT ATP protect -15%[10 µM] and IMPase Li cell -3%.
CC(C(=O)NC1C(=O)N2C(C(=O)O)=C(CSc3nnnn3C)CSC12)n1cc(Br)cn1 (centres undefined) was read as ALDH1A1 block 15µM*, HTT aggregate 33%, HTT ATP protect -20% and IMPase Li cell 9%.

Source: PubChem BioAssay (National Center for Advancing Translational Sciences (NCATS))
